Source: PubChem BioAssay (NCATS)
A number with no mark means an inactive call. Records with an inconclusive call do not appear. Active and inactive are the calls of the source. Unless noted, calls follow the shape of the dose curve; as a rule, active = well fitted curve in the direction sought with a large enough effect; inconclusive = small, poorly fitted or top-dose-only effect, or another doubt; inactive = no such curve, though single readings can be large; an effect the other way counts as inactive or inconclusive.

Assays:
[1] = target: Lysosomal acid glucosylceramidase (Homo sapiens) (UniProt P04062); test: Glucocerebrosidase-p2 (AID 348; in the data active = potency below about 10 µM; also: potency is read from the fitted curve at half-maximal effect); details: purified GBA, blue fluorogenic substrate, 40 min
Outline: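 Normal human glucocerebrosidase (0.2 nM) with blue fluorogenic substrate (80 uM final) in citrate/phosphate pH 5.9 with 10mM sodium taurocholate, 0.01% tween-20; 40 min RT, NaOH/glycine stop; fluorescence Ex 365/Em 440; AC50 from a titration from 0.6 nM upwards.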

[2] = AP1 Signaling Pathway (AID 357; active = well fitted curve in either direction with a large enough effect, not every such curve was filed as active;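 also: ME-180 reporter cells stimulated with EGF at its EC50 level; % is scaled to controls: 0 for no effect and ±100 for the full control effect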); details: ME-180 AP-1-bla reporter, EGF-induced, beta-lactamase ratio, 5 h; at 7.69 µM (top of the series) unless noted
Outline: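 Cells are seeded overnight, exposed to compound titrations and an EC50 level of EGF for 5 hours at 37 °C, then loaded with CCF4 dye for 2.5 hours. Beta-lactamase activity under the AP-1 element is read as a blue/green ratio.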

[3] = Stat Signaling Pathway (AID 446; active = well fitted curve in either direction with a large enough effect, not every such curve was filed as active;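 also: ME-180 cervical cancer cells given 40 pM IL-6 alongside compound; SIE-controlled beta-lactamase reporter measured as 460/530 nm FRET emission ratio; % is scaled to controls: 0 for no effect and ±100 for the full control effect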); details: ME-180 SIE beta-lactamase reporter, IL-6 stimulated, 5 h; series mostly up to 7.69 µM
Outline: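 Normalization used AC90 stimulation (300 pM IL-6) and AC90 inhibition (125 nM pan-JAK inhibitor at 40 pM IL-6). The underlying signal is SIE-driven beta-lactamase in ME-180 cells after 5 h IL-6 exposure with compound.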

[4] = target: Glucocorticoid receptor (Homo sapiens) (UniProt P04150); test: GR-GFP Redistribution (AID 450;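 active = compounds whose dose series gives a full or clear partial fitted curve of increased nuclear translocation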; also: potency is read from the fitted curve at half-maximal effect); details: U2OS GR-GFP nuclear translocation, laser cytometry, 2 h
[5] = target: Glucocorticoid receptor (Homo sapiens) (UniProt P04150); test: GR-EFC Redistribution (AID 451; calls by dose curve; also: potency is read from the fitted curve at half-maximal effect); details: CHO-K1 GR-EFC translocation, beta-gal luminescence, 2 h
Outline: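 CHO-K1 cells expressing nuclear EA and GR-ED fragments of b-gal; compounds titrated up to 46 uM final, 2 h at 37 C. GR nuclear translocation read as complemented b-gal luminescence after 1 h RT detection.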

[6] = target: Dual specificity protein kinase CLK4 (Homo sapiens) (UniProt Q9HAZ1); test: qHTS Assay for Inhibitors of CDC-like Kinase 4 (Kinase-Glo Assay) (AID 1770); details: recombinant Clk4, Kinase-Glo ATP depletion luminescence; series mostly up to 66.7 µM; also: nearly all actives have a fitted effect of over 65% in size; also: potency is read from the fitted curve at half-maximal effect
Outline: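 25 nM Clk4 with 100 uM RS repeat peptide and 1 uM ATP (final) in Tris pH7.5, 10 mM MgCl2, 4.5 h at room temperature. Remaining ATP measured by Kinase-Glo luciferase luminescence.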

[7] = target: Dual specificity protein kinase CLK4 (Homo sapiens) (UniProt Q9HAZ1); test: qHTS Assay for Inhibitors of CDC-like Kinase 4 (ADP-Glo Assay) (AID 1771); details: recombinant CLK4, ADP-Glo luminescence; series mostly up to 80 µM; also: nearly all actives have a fitted effect of over 70% in size; also: potency is read from the fitted curve at half-maximal effect
Outline: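 25 nM Clk4, 100 uM RS peptide, 1 uM ATP (final); 2 mM MgCl2, 0.5 mM EGTA, 2.5 mM DTT, 0.01% Triton X-100; 1 hr RT. ADP-Glo readout: ATP depletion 45 min, conversion/luciferase 30 min, luminescence.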

[8] = target: Ubiquitin carboxyl-terminal hydrolase 1 (Homo sapiens) (UniProt O94782); test: Inhibitors of USP1/UAF1: Pilot qHTS (AID 504865); details: purified USP1/UAF1, Ub-rhodamine cleavage fluorescence; series mostly up to 54.9 µM;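 also: rhodamine fluorescence freed from ubiquitin-rhodamine substrate followed over time; top concentration of the series differs between compounds; % is scaled to controls: 0 for no effect and ±100 for the full control effect; nearly all actives have a fitted effect of over 35% in size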
Outline: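 USP1/UAF1 complex at 1 nM preincubated 15 min at room temperature with compound, then Ub-Rho substrate added at 150 nM final. Fluorescence (480/540 nm) read kinetically in 50 mM HEPES pH 7.8, 0.5 mM EDTA, 1 mM TCEP, 0.1 mg/ml BSA, 0.01% Tween-20.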

[9] = target: Cytochrome P450 1A2 (Homo sapiens) (UniProt P05177); test: p450-cyp1a2 (AID 410; calls by dose curve; also: potency is read from the fitted curve at half-maximal effect); details: recombinant CYP1A2, luciferin-ME demethylation, luminescence; series mostly up to 57 µM
Outline: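 20nM CYP1A2, 100uM Luciferin-ME (=Km), 100mM KPO4; cpd 10 min RT; +NADPH regen, 60 min RT; stop/detect 20 min; luminescence. Normalized to furafylline 57 uM = full inhibition.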

[10] = NFAT Signaling Pathway (AID 444; active = well fitted curve in either direction with a large enough effect, not every such curve was filed as active;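 also: carbachol stimulus at about its EC50 of 1 µM final; % is scaled to controls: 0 for no effect and ±100 for the full control effect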); details: Jurkat NFAT-bla M1, carbachol, beta-lactamase ratio, 5 h; at 7.69 µM (top of the series) unless noted
Outline: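 Jurkat cells with NFAT-driven β-lactamase reporter and co-expressed M1 receptor, stimulated with carbachol (final 1 uM, ~EC50), compound titration, 5 h at 37 °C. CCF4 loaded 1 h at RT; 460/530 nm ratio gave %activity and AC50.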

[11] = target: Mitogen-activated protein kinase 10 (Mus musculus) (UniProt Q61831); test: JNK3 AlphaScreen Assay (AID 530; active = well fitted curve in either direction with a large enough effect, not every such curve was filed as active;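 also: kinase came from lysate of stimulated human HepG2 cells; signal reports phosphorylation of biotinylated GST-cJun 1-79 at Ser73 with 10 µM ATP; % is scaled to controls: 0 for no effect and ±100 for the full control effect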); details: JNK3 lysate, c-Jun phosphorylation; series mostly up to 57.1 µM
Outline: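 HepG2 lysate (IL-1b/TNFa pre-activated) + biotin-GST-cJun 1-79 + anti-pSer73 cJun; cpd titration, 15 min RT; ATP 10 uM start; Tris pH 7.6, MgCl2, DTT, vanadate; beads in EDTA buffer; AlphaScreen.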

[12] = target: 3',5'-cyclic-AMP phosphodiesterase 4B (Homo sapiens) (UniProt Q07343); test: qHTS Assay for Inhibitors of PDE-IV (AID 607; active = well fitted activation curve with a large enough effect in the main read-out, with a control signal flat, not every such curve was filed as active; also: % of control where 0% means no effect); details: HEK293 ACTOne CNG channel cells, membrane potential fluorescence; series mostly up to 22.9 µM
Outline: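 HEK293 ACTOne cells with CNG channel (1000/well), endogenous PDE4; membrane potential dye, compounds up to 22.9 uM final. Fluorescence Ex 535/Em 590; RO 20-1724 (100 uM final) as reference.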

[13] = target: Cytochrome P450 3A4 (Homo sapiens) (UniProt P08684); test: qHTS Assay for Activators of Cytochrome P450 3A4 (AID 885); details: recombinant CYP3A4, Luciferin-PPXE luminescence, 60 min; series mostly up to 57.1 µM; also: nearly all actives have a fitted effect of over 65% in size
Outline: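 Human CYP3A4 dealkylates Luciferin-PPXE to luciferin, which luciferase detection converts to light. Substrate was at its KM (25uM), buffer 200mM KPO4, reaction 60 min at RT.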

[14] = target: Cytochrome P450 2D6 (Homo sapiens) (UniProt P10635); test: qHTS Assay for Inhibitors and Substrates of Cytochrome P450 2D6 (AID 891); details: recombinant CYP2D6, luciferin-ME EGE luminescence; series mostly up to 57.1 µM; also: potency is read from the fitted curve at half-maximal effect; nearly all actives have a fitted effect of over 60% in size
Outline: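 Luminescent read-out of luciferin formed by 5 nM human CYP2D6 demethylating 30 uM Luciferin-ME EGE (Km level) over 60 min at room temperature after NADPH regeneration addition. Data normalized to full inhibition by 1.43 uM quinidine.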

[15] = target: Dual specificity protein kinase CLK4 (Homo sapiens) (UniProt Q9HAZ1); test: qHTS Assay for Inhibitors of CDC-like Kinase 4 (ADP-FP Assay) (AID 1795); details: Transcreener ADP fluorescence polarization; series mostly up to 50 µM; also: nearly all actives have a fitted effect of over 60% in size; also: potency is read from the fitted curve at half-maximal effect
Outline: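 Recombinant Clk4 (6.25 nM) phosphorylated 100 uM RS repeat peptide with 1 uM ATP in 25 mM Tris pH 7.5, 10 mM MgCl2, 0.5 mM EGTA, 2.5 mM DTT, 0.01% Triton X-100 for 1 h. ADP was detected by Transcreener ADP2 competitive fluorescence polarization after 30 min at room temperature.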

[16] = target: Cytochrome P450 2C9 (Homo sapiens) (UniProt P11712); test: qHTS Assay for Inhibitors and Substrates of Cytochrome P450 2C9 (AID 883); details: recombinant CYP2C9, luciferin-H luminescence, 60 min; series mostly up to 57.1 µM; also: nearly all actives have a fitted effect of over 60% in size; also: potency is read from the fitted curve at half-maximal effect
Outline: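 Human CYP2C9 (10nM) with Luciferin-H at 100uM (its KM) in 25mM KPO4; compound preincubated 10 min at 37C, then NADPH regeneration for 60 min at 37C. Luciferin read by luminescence after detection reagent; normalized to 57uM sulphaphenazole as full inhibition.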

[17] = target: Cytochrome P450 3A4 (Homo sapiens) (UniProt P08684); test: qHTS Assay for Inhibitors and Substrates of Cytochrome P450 3A4 (AID 884); details: recombinant CYP3A4, Luciferin-PPXE luminescence; series mostly up to 57.1 µM; also: potency is read from the fitted curve at half-maximal effect; nearly all actives have a fitted effect of over 50% in size
Outline: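 Luminescent readout of luciferin produced by CYP3A4 (20 nM) dealkylation of Luciferin-PPXE, 25 uM (its KM). NADPH-driven reaction ran 60 min at RT after 10 min compound preincubation; data scaled to 57 uM ketoconazole as 100% inhibition.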

[18] = target: Cytochrome P450 2C19 (Homo sapiens) (UniProt P33261); test: qHTS Assay for Inhibitors and Substrates of Cytochrome P450 2C19 (AID 899); details: recombinant CYP2C19, luciferin-H EGE luminescence; series mostly up to 57.1 µM; also: potency is read from the fitted curve at half-maximal effect; nearly all actives have a fitted effect of over 60% in size
Outline: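 5 nM human CYP2C19 with 10uM Luciferin-H EGE (at KM) in 50mM KPO4, compound preincubated 10 min at 37C, then NADPH regeneration for 60 min at 37C. Luciferin read by luminescence after detection reagent; normalized to 57uM ketoconazole as full inhibition.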

[19] = qHTS Assay for Identification of Small Molecule Agonists for Hypoxia Response Element Signaling Pathway (AID 914; active = well fitted activation curve with a large enough effect in the signal ratio, with a control signal flat, not every such curve was filed as active; the % refers to the signal ratio; also: % of control where 0% means no effect); details: ME-180 (cervical carcinoma) HRE-bla reporter, beta-lactamase ratio, CoCl2, 17 h; activation: hits give high values
Outline: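 HRE-bla ME-180 assay for agonist-like enhancement of an EC50 CoCl2 stimulus: 17 h at 37 degrees Celsius, CCF4 for 2.5 h, ratiometric 460/530 nm signal converted to %Activity and fitted to AC50.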

Lysosomal acid glucosylceramidase (Homo sapiens), sequence (P04062 whole entry, looked up): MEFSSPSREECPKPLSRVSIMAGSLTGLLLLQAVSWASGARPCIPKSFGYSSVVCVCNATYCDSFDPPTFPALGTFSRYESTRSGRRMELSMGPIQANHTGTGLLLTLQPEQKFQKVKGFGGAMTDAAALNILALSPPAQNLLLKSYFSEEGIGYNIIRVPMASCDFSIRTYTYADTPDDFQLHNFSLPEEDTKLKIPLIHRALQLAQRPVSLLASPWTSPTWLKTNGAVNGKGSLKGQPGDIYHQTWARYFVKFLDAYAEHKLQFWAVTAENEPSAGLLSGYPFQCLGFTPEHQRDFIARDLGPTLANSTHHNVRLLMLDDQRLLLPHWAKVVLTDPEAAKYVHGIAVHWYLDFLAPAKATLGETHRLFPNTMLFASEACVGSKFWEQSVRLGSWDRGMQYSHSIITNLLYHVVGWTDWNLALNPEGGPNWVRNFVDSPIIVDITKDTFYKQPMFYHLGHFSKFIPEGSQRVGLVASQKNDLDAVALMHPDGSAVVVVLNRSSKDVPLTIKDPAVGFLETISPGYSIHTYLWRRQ
Glucocorticoid receptor (Homo sapiens), sequence (P04150 whole entry, looked up, the tested form may be a part): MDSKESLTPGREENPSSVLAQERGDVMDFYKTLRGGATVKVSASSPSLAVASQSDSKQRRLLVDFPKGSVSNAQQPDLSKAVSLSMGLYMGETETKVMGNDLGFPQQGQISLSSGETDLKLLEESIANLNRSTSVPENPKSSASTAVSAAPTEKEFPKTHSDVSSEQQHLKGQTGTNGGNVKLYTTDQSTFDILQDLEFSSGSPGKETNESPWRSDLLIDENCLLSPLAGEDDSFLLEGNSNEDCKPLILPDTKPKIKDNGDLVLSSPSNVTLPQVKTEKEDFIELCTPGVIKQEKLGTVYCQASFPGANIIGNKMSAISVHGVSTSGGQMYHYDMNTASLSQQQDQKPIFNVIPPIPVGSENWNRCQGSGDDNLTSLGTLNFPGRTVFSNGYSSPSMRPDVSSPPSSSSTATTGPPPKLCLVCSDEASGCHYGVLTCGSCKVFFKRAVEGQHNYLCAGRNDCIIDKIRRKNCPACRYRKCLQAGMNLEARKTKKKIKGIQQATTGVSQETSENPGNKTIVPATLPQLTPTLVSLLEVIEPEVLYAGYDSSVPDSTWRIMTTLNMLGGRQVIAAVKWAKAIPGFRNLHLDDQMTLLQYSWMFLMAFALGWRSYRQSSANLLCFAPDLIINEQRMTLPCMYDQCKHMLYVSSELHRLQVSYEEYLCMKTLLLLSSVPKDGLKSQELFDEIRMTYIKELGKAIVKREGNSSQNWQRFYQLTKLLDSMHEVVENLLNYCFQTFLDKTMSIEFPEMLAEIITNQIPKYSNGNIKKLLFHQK
Cytochrome P450 3A4 (Homo sapiens), sequence (P08684 whole entry, looked up): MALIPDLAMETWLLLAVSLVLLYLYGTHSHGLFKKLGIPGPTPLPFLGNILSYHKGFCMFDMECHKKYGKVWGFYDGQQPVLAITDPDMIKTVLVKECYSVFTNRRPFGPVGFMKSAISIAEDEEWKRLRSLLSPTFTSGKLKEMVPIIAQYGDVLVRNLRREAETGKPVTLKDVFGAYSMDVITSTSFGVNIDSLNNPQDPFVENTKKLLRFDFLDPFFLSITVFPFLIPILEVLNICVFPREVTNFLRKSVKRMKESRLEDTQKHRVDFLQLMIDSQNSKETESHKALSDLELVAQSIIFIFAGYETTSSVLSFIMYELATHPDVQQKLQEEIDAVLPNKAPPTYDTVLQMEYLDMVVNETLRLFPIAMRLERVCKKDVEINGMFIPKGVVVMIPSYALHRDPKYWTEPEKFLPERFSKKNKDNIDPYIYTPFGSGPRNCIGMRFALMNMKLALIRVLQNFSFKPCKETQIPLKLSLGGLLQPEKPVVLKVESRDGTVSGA
Cytochrome P450 1A2 (Homo sapiens), sequence (P05177 whole entry, looked up): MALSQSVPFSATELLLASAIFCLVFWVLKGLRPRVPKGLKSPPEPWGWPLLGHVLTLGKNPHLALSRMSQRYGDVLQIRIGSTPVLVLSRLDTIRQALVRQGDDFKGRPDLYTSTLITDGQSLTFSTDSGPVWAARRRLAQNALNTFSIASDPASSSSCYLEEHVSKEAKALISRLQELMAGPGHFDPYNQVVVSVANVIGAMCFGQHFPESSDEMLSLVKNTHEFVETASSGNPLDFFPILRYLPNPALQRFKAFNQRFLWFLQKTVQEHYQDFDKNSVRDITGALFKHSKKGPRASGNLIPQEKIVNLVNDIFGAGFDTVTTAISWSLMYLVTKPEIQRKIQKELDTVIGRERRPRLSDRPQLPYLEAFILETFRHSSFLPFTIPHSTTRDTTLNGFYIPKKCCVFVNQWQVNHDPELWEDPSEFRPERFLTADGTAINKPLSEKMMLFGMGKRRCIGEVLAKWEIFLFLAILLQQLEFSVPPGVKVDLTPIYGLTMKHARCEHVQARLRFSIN
Ubiquitin carboxyl-terminal hydrolase 1 (Homo sapiens), sequence (O94782 whole entry, looked up): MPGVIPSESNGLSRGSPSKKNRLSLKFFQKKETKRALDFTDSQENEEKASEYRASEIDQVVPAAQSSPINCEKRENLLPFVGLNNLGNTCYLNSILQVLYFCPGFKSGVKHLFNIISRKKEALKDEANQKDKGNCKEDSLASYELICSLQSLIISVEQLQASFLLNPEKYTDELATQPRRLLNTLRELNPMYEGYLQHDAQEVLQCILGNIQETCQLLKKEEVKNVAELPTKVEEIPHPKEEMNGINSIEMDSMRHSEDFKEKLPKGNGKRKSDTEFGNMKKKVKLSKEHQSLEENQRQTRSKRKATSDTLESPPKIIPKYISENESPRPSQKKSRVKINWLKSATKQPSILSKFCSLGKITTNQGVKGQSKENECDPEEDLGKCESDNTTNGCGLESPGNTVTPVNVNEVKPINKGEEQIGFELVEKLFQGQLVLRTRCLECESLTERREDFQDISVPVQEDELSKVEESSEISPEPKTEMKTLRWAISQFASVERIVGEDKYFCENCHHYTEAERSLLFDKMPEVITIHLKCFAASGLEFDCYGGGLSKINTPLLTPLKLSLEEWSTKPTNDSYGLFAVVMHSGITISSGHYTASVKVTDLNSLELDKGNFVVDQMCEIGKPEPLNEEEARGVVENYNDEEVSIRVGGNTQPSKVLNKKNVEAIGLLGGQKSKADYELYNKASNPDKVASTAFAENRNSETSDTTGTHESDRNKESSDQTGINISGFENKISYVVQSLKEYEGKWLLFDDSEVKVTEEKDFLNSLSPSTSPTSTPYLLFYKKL
3',5'-cyclic-AMP phosphodiesterase 4B (Homo sapiens), sequence (Q07343 whole entry, looked up): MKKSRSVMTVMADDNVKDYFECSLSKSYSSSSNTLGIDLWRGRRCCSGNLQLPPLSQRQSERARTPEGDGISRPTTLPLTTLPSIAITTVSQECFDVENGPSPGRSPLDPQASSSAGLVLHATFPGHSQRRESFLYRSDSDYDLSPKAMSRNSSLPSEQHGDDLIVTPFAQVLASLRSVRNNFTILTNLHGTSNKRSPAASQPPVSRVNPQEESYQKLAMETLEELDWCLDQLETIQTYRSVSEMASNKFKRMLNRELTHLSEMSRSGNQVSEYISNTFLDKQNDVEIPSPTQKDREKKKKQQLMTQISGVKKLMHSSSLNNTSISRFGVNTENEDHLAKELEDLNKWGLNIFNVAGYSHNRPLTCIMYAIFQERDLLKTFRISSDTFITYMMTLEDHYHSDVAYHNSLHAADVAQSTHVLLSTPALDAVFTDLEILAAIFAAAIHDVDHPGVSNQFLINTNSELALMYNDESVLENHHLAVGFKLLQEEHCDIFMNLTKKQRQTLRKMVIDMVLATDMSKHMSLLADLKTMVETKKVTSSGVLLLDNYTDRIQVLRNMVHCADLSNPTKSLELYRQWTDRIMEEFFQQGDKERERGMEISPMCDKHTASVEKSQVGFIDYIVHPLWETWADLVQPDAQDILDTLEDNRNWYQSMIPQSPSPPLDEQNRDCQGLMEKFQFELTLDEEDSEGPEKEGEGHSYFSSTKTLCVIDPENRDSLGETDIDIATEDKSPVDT
Dual specificity protein kinase CLK4 (Homo sapiens), sequence (Q9HAZ1 whole entry, looked up): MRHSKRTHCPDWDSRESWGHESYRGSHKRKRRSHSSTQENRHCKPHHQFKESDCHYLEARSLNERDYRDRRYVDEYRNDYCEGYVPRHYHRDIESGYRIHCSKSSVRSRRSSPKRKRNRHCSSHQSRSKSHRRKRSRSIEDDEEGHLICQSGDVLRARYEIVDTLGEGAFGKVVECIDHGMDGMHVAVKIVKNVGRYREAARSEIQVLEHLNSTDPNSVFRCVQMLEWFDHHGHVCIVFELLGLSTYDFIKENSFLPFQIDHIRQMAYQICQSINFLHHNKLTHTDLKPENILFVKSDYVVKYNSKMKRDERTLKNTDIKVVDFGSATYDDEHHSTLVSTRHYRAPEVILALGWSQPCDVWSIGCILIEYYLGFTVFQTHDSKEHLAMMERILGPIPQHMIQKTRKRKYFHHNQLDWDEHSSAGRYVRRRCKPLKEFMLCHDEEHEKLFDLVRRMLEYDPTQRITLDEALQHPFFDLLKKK
Cytochrome P450 2D6 (Homo sapiens), sequence (P10635 whole entry, looked up): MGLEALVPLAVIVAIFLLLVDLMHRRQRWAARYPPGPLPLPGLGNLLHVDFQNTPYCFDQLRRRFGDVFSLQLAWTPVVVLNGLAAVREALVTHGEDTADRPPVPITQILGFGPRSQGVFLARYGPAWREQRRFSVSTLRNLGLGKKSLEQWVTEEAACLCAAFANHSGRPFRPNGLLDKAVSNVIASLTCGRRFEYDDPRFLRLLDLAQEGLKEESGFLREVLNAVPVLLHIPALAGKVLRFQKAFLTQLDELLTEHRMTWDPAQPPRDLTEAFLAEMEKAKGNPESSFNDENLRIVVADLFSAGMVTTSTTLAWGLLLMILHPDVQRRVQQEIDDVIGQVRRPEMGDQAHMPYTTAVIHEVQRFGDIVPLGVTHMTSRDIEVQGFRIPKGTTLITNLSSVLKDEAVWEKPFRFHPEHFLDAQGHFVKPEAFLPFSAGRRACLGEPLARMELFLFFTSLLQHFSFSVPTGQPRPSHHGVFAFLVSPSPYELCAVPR

SMILES | Potency [1] | activity change, negative = inhibition [2] | outcome [3] | Potency [4] | Potency [5] | Potency [6] | Potency [7] | Potency [8] | Potency [9] | activity change, negative = inhibition [10] | Potency [11] | Potency [12] | outcome [13] | Potency [14] | Potency [15] | activity change, negative = inhibition [16] | Potency [17] | Potency [18] | Potency [16] | activation [19]
CN(C)c1nc(-c2cccc(C#N)c2)nc2ccccc12 | > 11.4 µM | 2.42% | inactive | > 46 µM | > 46 µM | 15.8 µM (active) | 15.8 µM (active) | inactive |  |  |  |  |  |  |  |  |  |  |  | 
CN(C)c1ccc(-c2cc(N(C)Cc3ccco3)ncn2)cc1 |  | -23.1% | inactive | > 46 µM |  | 25.1 µM (active) | 31.6 µM (active) | inactive | 0.316 µM (active) | 3.68% | inactive | inactive | inactive | 7.94 µM (active) | inactive |  |  |  |  | 
CN(C)C(=O)c1ccc(-c2cc(NCc3ccccc3)ncn2)cc1 | > 11.4 µM | -9.2% |  | > 46 µM | > 46 µM | 25.1 µM (active) | 31.6 µM (active) | inactive | 12.6 µM (active) | 27.8% | inactive | inactive |  |  |  |  |  |  |  | 
COc1ccc(CNc2cc(-c3cccc(NS(C)(=O)=O)c3)ncn2)c(OC)c1 | > 11.4 µM |  |  | > 46 µM |  | inactive | inactive | inactive | 15.8 µM (active) | -10.4% | inactive | inactive | inactive |  | inactive | 30.9% [at 2.29 µM] | 2.51 µM (active) |  |  | 
COc1cccc(-c2cncnc2NCCc2c[nH]c3ccc(OC)cc23)c1 | > 11.4 µM |  |  | > 46 µM | > 46 µM | 20 µM (active) | 22.4 µM (active) | inactive | 2 µM (active) |  |  | inactive | inactive | 2.51 µM (active) | inactive |  | 0.501 µM (active) | 0.316 µM (active) |  | 
Cn1cc(-c2nc3cnc(N4CCNCC4)nc3n(C3CC3)c2=O)c2ccccc21 | > 11.4 µM |  |  | > 9.22 µM | > 46 µM | inactive | inactive | inactive | 12.6 µM (active) | 28.9% |  | inactive | inactive |  | inactive |  |  |  | 3.98 µM (active) | 
COc1cccc(-c2ccc3ncnc(NCc4cnc(C)cn4)c3c2)c1 | > 11.4 µM |  | inactive | > 46 µM | > 46 µM | 3.16 µM (active) | 2.51 µM (active) | inactive | 2.51 µM (active) | 27.1% |  | inactive | inactive |  | 1.41 µM (active) |  | 7.94 µM (active) |  |  | -8.99%
